Consider eight compounds from PubChem BioAssay (NCI).

About 83,000 compounds went through this panel and 20% of them were active in at least one assay; those are over-represented in the sample as a whole.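 Method: cells in 96-well plates; compound added at one concentration; 48 h incubation; percent growth measured; values under 10 scored active.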 Values without a mark were called inactive. The source made the active and inactive calls.

Test systems include NCI-H23 lung; NCI-H226 lung; NCI-H322M lung; HOP-62 NSCLC; NCI-H460 lung; HOP-92 NSCLC; NCI-H522 lung; A549/ATCC NSCLC; 786-0 renal; COLO 205 colon; DU-145 prostate; K-562 leukemia; MALME-3M melanoma; MDA-MB-231 breast; RXF 393 renal; SF-268 CNS; SF-295 CNS; SF-539 CNS; UACC-257 melanoma; M14 melanoma.
Common to all, as to test: NCI-60 one-dose screen, 48 h (100 = growth as untreated, 0 = no growth, -100 = all killed)
Common to all, as to conditions: 10 µM

On to `CC(=O)[C@H]1CC[C@H]2[C@@H]3CC[C@@H]4CC=C(C=O)C[C@]4(C)[C@H]3CC[C@]12C`, for which the growth was 92.7% in the test with NCI-H23 lung; 99.4% in the test with NCI-H226 lung; 97.6% with NCI-H322M lung; 122% in the test with HOP-62 NSCLC; 103% with NCI-H460 lung; 68.1% with HOP-92 NSCLC. Also, the growth in the test with NCI-H522 lung is 82.5%; in the test on A549/ATCC NSCLC, 92.4%; with 786-0 renal, 93.2%; in the test on COLO 205 colon, 105%; in the test with DU-145 prostate it was 98.7%; in the test on K-562 leukemia, 81.9%. Besides, the growth with MALME-3M melanoma was 96.2%; with MDA-MB-231 breast, 94.3%; in the test with RXF 393 renal it was 112%; in the test on SF-268 CNS, 92.4%; in the test with SF-295 CNS, 93.2%; with SF-539 CNS it was 92.4%. For the same compound, the growth is 96.2% in the test with UACC-257 melanoma and 89.2% in the test with M14 melanoma.
Consider `O=C(NCCc1nccs1)c1cnc2c(S)cccc2c1`, for which the growth with NCI-H23 lung is 34.2%; with NCI-H226 lung, 46.1%; in the test on NCI-H322M lung, 29.7%; with HOP-62 NSCLC, 29.3%; in the test with NCI-H460 lung, 0.683% (active); in the test with HOP-92 NSCLC it was 54.5%. Further, the growth with NCI-H522 lung is -65.7% (active); in the test with A549/ATCC NSCLC, 12.6%; in the test on 786-0 renal, 47%; in the test on COLO 205 colon, -52.4% (active); in the test with DU-145 prostate it was 22.9%; in the test on K-562 leukemia, 4.3% (active). Besides, the growth with MALME-3M melanoma was 40.1%; with MDA-MB-231 breast it was 13.6%; in the test on RXF 393 renal, 9.59% (active); with SF-268 CNS, 37.7%; with SF-295 CNS, 38.8%; in the test on SF-539 CNS, 22.8%. Moreover, the growth in the test on UACC-257 melanoma is 17.7%; in the test with M14 melanoma, 10.7%.
For `CC1=CC2OC34COC3CC(OC(=O)C(F)(F)F)C4(C)C2(C)CC1` (stereo not given), the growth was 110% in the test on NCI-H23 lung; 98.7% in the test with NCI-H226 lung; 96.1% with NCI-H322M lung; 97.4% in the test on HOP-62 NSCLC; 104% in the test with NCI-H460 lung; 104% in the test with HOP-92 NSCLC. The growth in the test on NCI-H522 lung was 103%; in the test with A549/ATCC NSCLC it was 97.8%; with 786-0 renal, 101%; in the test with COLO 205 colon, 99.7%; in the test on DU-145 prostate, 108%; in the test on K-562 leukemia, 120%. Moreover, the growth was 109% in the test on MALME-3M melanoma; 101% with MDA-MB-231 breast; 93.9% in the test with RXF 393 renal; 103% with SF-268 CNS; 100% with SF-295 CNS; 98.4% with SF-539 CNS. In addition, the growth in the test with UACC-257 melanoma was 103%; in the test on M14 melanoma, 96%.
Turning to `CC(C)c1ncc(CO)n1Cc1c(Cl)cccc1Cl`, the growth in the test on NCI-H23 lung is 110%; with NCI-H226 lung it was 94.3%; with NCI-H322M lung, 99.7%; in the test with HOP-62 NSCLC, 103%; in the test with NCI-H460 lung, 103%; with HOP-92 NSCLC it was 93.6%. Further, the growth with NCI-H522 lung is 94.4%; in the test on A549/ATCC NSCLC, 102%; in the test with 786-0 renal, 104%; in the test on COLO 205 colon it was 89.6%; in the test on DU-145 prostate, 106%; with K-562 leukemia it was 92.3%. The growth in the test on MALME-3M melanoma was 103%; in the test with MDA-MB-231 breast, 115%; in the test with RXF 393 renal, 95.8%; in the test with SF-268 CNS, 96.5%; with SF-295 CNS it was 96.1%; in the test on SF-539 CNS, 98.7%. Further, the growth is 106% in the test on UACC-257 melanoma and 109% in the test with M14 melanoma.
Regarding `N#C/C(=C/c1cc([N+](=O)[O-])ccc1Cl)C(N)=O`, the growth in the test on NCI-H23 lung was 98.4%; in the test on NCI-H226 lung, 94.4%; in the test with NCI-H322M lung, 97.2%; in the test on HOP-62 NSCLC, 94.8%; with NCI-H460 lung, 110%; with HOP-92 NSCLC, 87.8%. Moreover, the growth in the test on NCI-H522 lung is 87.7%; in the test on A549/ATCC NSCLC it was 106%; with 786-0 renal, 104%; in the test with COLO 205 colon, 117%; with DU-145 prostate, 92.7%; with K-562 leukemia it was 38.8%. For the same compound, the growth in the test on MALME-3M melanoma is 99%; in the test with MDA-MB-231 breast, 111%; in the test with RXF 393 renal it was 99.2%; with SF-268 CNS it was 96.4%; with SF-295 CNS, 98.1%; in the test on SF-539 CNS, 101%. Besides, the results for the growth in the test on UACC-257 melanoma and in the test on M14 melanoma were 97.8% and 88.8%, respectively.
In the case of `CNC(=S)Sc1ccc([N+](=O)[O-])cc1[N+](=O)[O-]`, the growth is 83.5% with NCI-H23 lung; 78.9% with NCI-H226 lung; 99.1% with NCI-H322M lung; 83% in the test with HOP-62 NSCLC; 102% in the test with NCI-H460 lung; 23.6% in the test with HOP-92 NSCLC. Further, the growth is -57.7% (active) in the test on NCI-H522 lung; 80.8% with A549/ATCC NSCLC; 93.9% with 786-0 renal; -35.1% (active) in the test with COLO 205 colon; 38.1% with DU-145 prostate; 7.74% (active) in the test with K-562 leukemia. Moreover, the growth with MALME-3M melanoma was 87.1%; with MDA-MB-231 breast, 50.8%; in the test with RXF 393 renal, 97.4%; in the test with SF-268 CNS, 94.2%; in the test with SF-295 CNS it was 95.1%; with SF-539 CNS it was 25.9%. For the same compound, the growth in the test on UACC-257 melanoma was 62.5%; in the test on M14 melanoma it was 24.3%.
Consider `C=CCc1cc(Nc2c3ccc(Cl)cc3nc3ccc(OC)cc23)cc(CN(CC)CC)c1O`, for which the growth with NCI-H23 lung is -0.558% (active); in the test on NCI-H226 lung, 26.3%; in the test on NCI-H322M lung, 49.5%; in the test with HOP-62 NSCLC, 9.37% (active); in the test on NCI-H460 lung, 4.5% (active); in the test with HOP-92 NSCLC it was -20.5% (active). The growth was -5.89% (active) with NCI-H522 lung; 13.3% with A549/ATCC NSCLC; 12.3% in the test with 786-0 renal; -83.9% (active) with COLO 205 colon; 20.5% in the test with DU-145 prostate; 3.36% (active) with K-562 leukemia. Also, the growth was 2.15% (active) in the test on MALME-3M melanoma; 0.676% (active) with MDA-MB-231 breast; 32.1% in the test with RXF 393 renal; 23% in the test with SF-268 CNS; -2.05% (active) in the test with SF-295 CNS; 21.2% with SF-539 CNS. Further, the values for the growth in the test on UACC-257 melanoma and in the test on M14 melanoma were 4.74% (active) and 19.8%, respectively.
Turning to `CC(=O)N(O)c1ccc(/C=C/c2ccccc2)cc1`, the growth in the test with NCI-H23 lung is 31%; with NCI-H226 lung it was -20.6% (active); in the test on NCI-H322M lung it was 29.4%; with HOP-62 NSCLC, 42.7%; in the test with NCI-H460 lung it was 8.15% (active); in the test with HOP-92 NSCLC, -5.13% (active). Besides, the growth with NCI-H522 lung is 68.3%; with A549/ATCC NSCLC it was 25.6%; in the test with 786-0 renal, 19.9%; in the test on COLO 205 colon it was 46.5%; in the test with DU-145 prostate, 3.54% (active); in the test on K-562 leukemia it was 73.3%. The growth in the test with MALME-3M melanoma is 94%; with MDA-MB-231 breast, 48.7%; in the test with RXF 393 renal, -11% (active); in the test with SF-268 CNS, 12.4%; in the test on SF-295 CNS, -26.7% (active); in the test with SF-539 CNS it was 33.6%. In addition, the growth in the test on UACC-257 melanoma was -6.82% (active); in the test on M14 melanoma, 46.2%.
